Results published in the supplement of paper PMC6555819.

system: VDR:RXRa (NR concentration 270 nM, RXRa partner concentration 90 nM); assay: PBM binding z-score (relative to random genomic background probes); higher = stronger binding; sequences stand for … in GC…GCGATTGACAGCGTAGAATGAAGG
Experimental: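 Protein-binding microarray (Agilent 4x180K custom design, double-stranded 60-nt probes: 5' GC cap, 34-nt variable region, 24-nt constant primer region; full probe sequence given). Purified or IVT nuclear receptor:RXRα heterodimers (3:1 NR:RXRα, mostly 270:90 nM) or homodimers were incubated for 1 h in PBS with 2% milk and no ligand, then detected with Alexa488 antibodies. Fluorescence from o1-orientation probes (~5 replicates averaged) was converted to z-scores against 500 random hg19 background probes. Variable regions are seed direct-repeat (DR0–DR5) sites, all their single-nucleotide variants and half-site ablations.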

Sequence | PBM binding z-score
CGTACTGGGCCATCAGGTCATTGATATCAACGTT | 1.97
ATAGGTAGGTTACATCCGGGTCATTCAGGCTATG | 4.21
CCTCGGAGGATAGAAGGTCAGAGCTGTCCGCTTT | 0.755
CCTAGCAGGCCAATCTGGGTAACTCAAGGCTTGA | -0.773
ACTAGTTGGTCAGCTGCGGTCACACACAATTCGG | 0.586
CGTCCAAGGTCATAGGAGATCAGTGAAGACAGAT | 4.3
ACTAGCAGGCCAAGCGTCACTCAAGATTAGTCCG | -0.477
TCGAGTAGGTTAGTCGGGGCACTCAGCCAACATA | 1.2
ATATCTAGGTAAAGTTCAGTGAAAGATCGATAGA | 1.53
ATCTCTAGGTAAGACTCAGTTCAGGGAAGAACGC | 1.06
CAAACTAGGTCACCAGAAGGTCAAAGTCCGCATG | 5.66
ATACCAAGGTGATCGTGAGGTCTTTGATACTAAC | 0.526
CGAACTAGGTCATCCAGTACAGTGAATACATTGA | 5.08
TCTATTAGGTGATTAGGGCAACCGAAACAGCGGA | 0.268
ACTAGCAGGCCAACGGTCACTCAAGATTAGTCCG | -0.505
AATACAGGGTCACTAAGCCAGAGTAGGTACGAAT | 4.02
AGTAAAAGTTCATCTAGGTAACGTAAGATATGCT | 4.57
CCTTACGGGCCAAGGTTATAGCACGGGTGGTACG | -0.139
CGATCTAGGTCATTGACAGGACAGTGAATAGTAA | 2.09
ACTATTAGTTGACTTAGGGCAACCTATACGACGC | 0.406

Sequence | PBM binding z-score
GATACATGGTCAGCTAGAGGCCAGAGTATGGAAA | -0.32
AGGACGAGGGCAATGAGTTGATAGCACGGGTGGC | 5.11
GAGACAGGGTCAAGGCCAGAGTACGCGTATTGAT | 4.4
TAGCCTTGGTCATTCAGGGGCCAGTATAGAAAGC | -0.0829
CTACAAAGGTGAACAAGGTCGTTGATTACTATTC | 6.38
CCGACAGGGGCAAGGTTACCATAACGCACAGCCA | 0.616
ATATGTAGGTTAAATCCGGGTCATTCAGGCTATG | 4.63
GCTGCTAGGTCAGGTTAGTCAGCTAACGGGTACG | 0.235
GGAACGATGGCAAAGTTGATAGCATCTGTCGACG | -0.351
AGTCAAAGTTCAGGACGGGGTAACGTAAAGCACG | 3.34
GCTATTAGTTGAAAGGACAACCGAATGATTCTCG | -0.113
CCTTACGGGTCACTGACCGGTTATAGCATTTGGA | 3.34
CCTATTAGTCGACCATAAGGGCAACCGAAGCTCG | 0.145
CCTACTGGGCCAAAAAGGTCATTCATGCCGATAA | 4.88
CAAACTCGGTCAAGGTCAAAGTCGGTTTGTGCCA | 4.95
TCTAGCCGGCCAGAGGGTCACTCAAGAGGTACGG | 1.41
GCTCGGAGGACAAGGTCATAGCTTTGTCCGTAGA | 3.33
ACTTGCGGGTCAACGAGGTTATAGCACGCGTATA | 7.55
AATACAGGGTCAATAGGCCAGAGTAGGTACGAAT | 3.64
GTATATAGGTAATACAAGGTGAAAGTCCGATTGT | 0.822
